This is part of a sample that, as a whole, favours compounds with a hit. Of some 83,000 tested, about 20% had one in any assay.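 Single-dose data. Exposure time 48 hours. Values below 10 considered active.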 Calls of active or inactive are those of the source.
Key:
Test in all cases: NCI-60 one-dose screen, 48 h (100 = growth as untreated, 0 = no growth, -100 = all killed)
Conditions in all cases: 10 µM unless noted
[1] = tested on: NCI-H23 lung
[2] = tested on: NCI-H226 lung
[3] = tested on: NCI-H322M lung
[4] = tested on: HOP-62 NSCLC
[5] = tested on: NCI-H460 lung
[6] = tested on: HOP-92 NSCLC
[7] = tested on: NCI-H522 lung
[8] = tested on: A549/ATCC NSCLC
[9] = tested on: 786-0 renal
[10] = tested on: COLO 205 colon

Measured: growth

CC(C)c1ccc(COCc2cc(CN3CCCC3)c(O)c3ncccc23)cc1
inactive: [3] 12.2% | [10] 18.9%
active: [1] 8.78% | [2] -6.04% | [4] 2.49% | [5] -40.8% | [6] -5.15% | [7] -40.1% | [8] 7.74% | [9] -15.4%

COc1ccc(C2c3sc4c(F)cccc4c3Oc3nc[nH]c(=O)c32)cc1 (stereo not given)
inactive: [1] 78.4% | [2] 66.6% | [3] 68.6% | [4] 79.5% | [5] 82.7% | [6] 59.4% | [7] 80.1% | [8] 88.8% | [9] 91.8%

CCCC(=O)NC(c1ccc2c(c1)OCO2)c1ccc2cccnc2c1O (stereo not given)
active: [5] 9.17% | [7] -4.35%
inactive: [1] 24.1% | [2] 12.2% | [3] 25.9% | [4] 20.4% | [6] 31.4% | [8] 20.8% | [9] 19.8%

CN1CCN(C(=O)c2ccc(NC(=O)Nc3ccc(-c4nc(N5CCOCC5)c5cccn5n4)cc3)cc2)CC1
active: [2] -6.51% | [3] -12% | [4] -13.5% | [5] 7.17% | [6] -28.6% | [8] 1.15% | [9] -20.1%
inactive: [1] 15.4% | [7] 12.4%

C=C(C)[C@@H]1CC[C@]2(C(=O)NCCNCCN)CC[C@]3(C)[C@H](CC[C@@H]4[C@@]5(C)C/C(=C/c6ccncc6)C(=O)C(C)(C)[C@@H]5CC[C@]43C)[C@@H]12
inactive: [1] 97.2% | [2] 100% | [3] 94.2% | [4] 101% | [5] 99.2% | [6] 75.5% | [7] 94.7% | [8] 99.9% | [9] 90.2%

CCc1ccc(Oc2cn[nH]c2-c2ccc(OCCc3ccc(F)cc3)cc2O)cc1
inactive: [1] 92.8% | [2] 96.7% | [3] 98.6% | [4] 114% | [5] 94.8% | [6] 83.2% | [8] 66.9% | [9] 99.7% | [10] 108%
active: [7] -36.5%

CCOC(=O)CNP(=O)(OC[C@@H](Cc1ccccc1)NC(=O)c1cc2ccccc2s1)Oc1ccccc1 (stereo not given in full)
inactive: [1] 81.1% | [2] 93.2% | [3] 93.3% | [4] 85.3% | [5] 72.7% | [6] 69.3% | [7] 71.7% | [8] 64.8% | [9] 89.7%

CC(=O)n1nc(C(=O)OC(C)C)c2cc(C)c(C)cc21
inactive: [1] 95.2% | [2] 96.4% | [3] 101% | [4] 92.1% | [5] 98.7% | [6] 67.1% | [7] 88.8% | [8] 82.2% | [9] 80.9%

CCn1c(=S)[nH]c2c(=O)n(C)c(=O)n(C)c21
inactive: [1] 105% | [2] 105% | [3] 95% | [4] 109% | [5] 123% | [6] 89.8% | [7] 90.3% | [8] 96.3% | [9] 97.1%

CC(C)(C)[Si](C)(C)O[C@H]1C(=O)C=CN2CC=C[C@@H]12
inactive: [1] 93.3% [100 µM] | [2] 94.4% [100 µM] | [3] 104% [100 µM] | [4] 111% [100 µM] | [5] 103% [100 µM] | [6] 93.9% [100 µM] | [7] 91.7% [100 µM] | [8] 110% [100 µM] | [9] 105% [100 µM]

Fc1ccc2[nH]cc(-c3nonc3-c3c[nH]c4ccc(Br)cc34)c2c1
inactive: [1] 24.4% | [2] 53.6% | [3] 35.9% | [6] 22.4% | [8] 19.5% | [9] 23.5%
active: [4] 9.17% | [5] 1.22% | [7] -12.1%

O=C(Nc1nc2ccc(F)cc2s1)c1cccnc1Nc1ccc(Cl)cc1
inactive: [2] 44.1% | [3] 30.9% | [4] 75.6% | [7] 21.1% | [8] 31% | [9] 56.2% | [10] 49.8%
active: [1] 9.97% | [5] 9.26% | [6] 0.414%

C=C1C(=O)O[C@H]2[C@H]1CC/C(COC(=O)NCc1cc[nH]c1)=C\CC[C@@]1(C)O[C@@H]21
active: [7] -8.14%
inactive: [1] 85.8% | [2] 68.5% | [3] 89.5% | [4] 87.3% | [5] 68.5% | [6] 37.2% | [8] 86.7% | [9] 49.5%

N#C/C(=C\c1ccc(Br)cc1)n1nnc2ccc(F)cc21
inactive: [1] 16% | [4] 31.4% | [6] 36.7% | [8] 16.6%
active: [2] 2.99% | [3] 9.42% | [5] -35.9% | [7] -18.2% | [9] -73.8%

Nc1nc(=S)c2ncn(C3OC(COP(=O)(O)O)C(O)C3O)c2[nH]1 (stereo not given)
inactive: [1] 14.5% | [2] 32.8% | [3] 53.2% | [4] 20.1% | [6] 33.4% | [8] 32.9% | [9] 22.9%
active: [5] 8.01% | [7] -3.01%

COc1ccc2c(O)c(/C=C3\N=Nc4ncccc43)oc2c1C[C@H]1CCNC[C@H]1F
inactive: [6] 25.7%
active: [1] -3.41% | [2] 1.06% | [3] 9.44% | [4] 5.59% | [5] -26% | [7] -13.5% | [8] 0.136% | [9] -18.6% | [10] -51.8%

OCCNCCCOc1ccc2ncnc(Nc3ccc(Oc4cccc(C(F)(F)F)c4)c(Cl)c3)c2c1
active: [5] -82.5% | [9] -4.05% | [10] -27.7%
inactive: [1] 63.8% | [2] 85.2% | [3] 21.5% | [4] 66.5% | [6] 40.5% | [7] 30.8% | [8] 23.8%

O=C1CC(N2C(=O)/C(=C/C(Cl)=C\c3ccc([N+](=O)[O-])cc3)SC2=S)C(=O)N1c1ccc(Cl)cc1 (stereo not given)
active: [6] -18.6% | [7] -26.4% | [9] -12.1% | [10] 4.01%
inactive: [1] 17.3% | [2] 95.5% | [3] 65.1% | [4] 50.4% | [5] 74.5% | [8] 71%

O=C(/C=C/c1ccc(Cl)cc1)c1cccc(Nc2nc(Nc3ccccc3)nc(Nc3ccccc3)n2)c1
inactive: [1] 85.8% | [2] 96.9% | [3] 94.6% | [4] 85.2% | [5] 103% | [6] 24.1% | [7] 89.3% | [8] 81.8% | [9] 86.4%

COc1cnc2c(c1)C(=O)c1c-2n(CCCNCCO)c(=O)c2ccncc12
active: [1] 1.25% | [2] -43.9% | [3] -2.47% | [4] 9.4% | [5] -41.6% | [7] -30.2% | [8] 7.92%
inactive: [6] 20.8% | [9] 12.3%

COC(=O)c1ccc2c(c1)C(=O)c1c-2n(CCCN)c(=O)c2cc([N+](=O)[O-])ccc12
active: [1] -53.8% | [2] -73.4% | [3] -84.3% | [4] -93.2% | [5] -100% | [6] -88.1% | [7] -78.2% | [8] -94% | [9] -98.5%

CN[C@]12CC3(C=CC(=O)C=C3)O[C@@]1(Cc1ccc(OC)cc1)N(C)C(=O)N2
inactive: [1] 82.8% | [2] 22.2% | [3] 49.7% | [4] 23.9% | [5] 98.7% | [6] 39.3% | [8] 79.7%
active: [7] -46.5% | [9] 6.84%

O=C(O)c1ccc(-n2cc(/C=N/Nc3ccc(F)cc3)c(-c3cc4ccccc4oc3=O)n2)cc1
inactive: [1] 90.8% | [2] 101% | [3] 85.4% | [4] 84.3% | [5] 96.5% | [6] 81.5% | [7] 50.9% | [8] 92.9% | [9] 74.6% | [10] 110%

Cc1cc2c(O)c(-c3cccc(Cl)c3)c3sc(=O)oc3c2cc1C
inactive: [1] 12% | [2] 42.9% | [3] 59.8% | [4] 76.7% | [5] 24.9% | [7] 12.7% | [8] 69.1% | [9] 78.8%
active: [6] -31.3%

CCOC(=O)c1[nH]c(=O)c2c(C)nc(-c3ccccc3)cc2c1O
inactive: [1] 105% | [2] 93% | [3] 118% | [4] 124% | [5] 102% | [6] 78.5% | [7] 92.7% | [8] 101% | [9] 112%

CC/C(=C(/c1ccc(Cl)cc1)c1ccc(OCCN2CCCC2)cc1)c1ccc(OC)cc1
inactive: [1] 52.9% | [2] 89% | [3] 79.7% | [4] 92.6% | [5] 37.6% | [6] 67% | [7] 82.7% | [8] 61.9% | [9] 71.9% | [10] 64.7%

COc1cc(CNC(=O)/C=C/C=C/c2ccc3c(c2)OCO3)ccc1OCc1cn(-c2ccc(C)c(C)c2)nn1
active: [6] -4.29%
inactive: [1] 66.8% | [2] 47.8% | [3] 82.3% | [4] 92.5% | [5] 85% | [7] 59.5% | [8] 80.4% | [9] 106%

CCOC(=O)C1=C(NC)OCC1=O
inactive: [1] 99.9% | [2] 96.3% | [3] 100% | [4] 100% | [5] 101% | [6] 83.5% | [7] 96.7% | [8] 90.9% | [9] 106%
